Bioassay records as filed in PubChem BioAssay.
The list is not random: actives were taken first. Their share in the collection is about 2.1%.
Abeta yeast res = qHTS for compounds that reverse cellular toxicity of Amyloid beta (A-beta) peptide in yeast: Primary Screen. yeast expressing A-beta42, growth rescue, OD600, 48 h; response scale: 0% DMSO, 100% iron-clioquinol control. Potency, µM (highest dose often 46.1 µM), usual class: activators. hit rate 0.063% among 410,000; note: nearly all actives have a fitted effect of over 55% in size
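Growth rescue measured by 600 nm absorbance after 48 h yeast culture at 30 C with compound. Values normalized between DMSO and an equimolar ferric chloride plus clioquinol control.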
FUS suppressor = qHTS for Suppressors of FUS Proteinopathy: Primary screen using FUS-linked yeast assay. hit rate 0.24% among 390,000. S. cerevisiae FUS-expressing, growth rescue, OD600, 24 h. Potency, µM (doses to about 76.6 µM), most hits filed as activators;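 note: plate controls were DMSO vehicle for no effect and reference control for full effect; nearly all actives have a fitted effect of over 55% in size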
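Compound concentration series was pinned onto galactose-induced FUS-expressing yeast seeded at OD 0.005. Plates sat 24hr at 30C; absorbance at 600 nm gave growth. DMSO served as background control.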
aSyn yeast inh = qHTS of alpha-syn Inhibitors. Yeast expressing alpha-synuclein, growth rescue, BacTiter-Glo, 24 h. Potency, µM (top dose mostly 46.1 µM), inactives show top-dose growth rescue (activation), hits mostly activators. hit rate 0.14% among 370,000; note: % of control where 0% means no effect; nearly all actives have a fitted effect of over 65% in size
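Readout is rescue of growth in alpha-synuclein-expressing yeast, so inhibitors of toxicity appear as activators. Growth after 24 hr at 30 deg C in galactose medium is quantified by luminescence.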
TDP43 rescue = qHTS of TDP-43 Inhibitors; hit rate 1.8% among 410,000; Potency, µM (doses to about 46.1 µM), without a hit: top-dose growth rescue (activation), hits mostly activators; TDP-43 expressing yeast growth rescue, BacTiter-Glo, 24 h; note: % of control where 0% means no effect; nearly all actives have a fitted effect of over 50% in size
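Growth rescue of TDP-43-toxic yeast measured as ATP luminescence (BacTiter-Glo). Cells grown to mid-log in raffinose, induced in galactose at OD600=0.02, exposed to compound 24 hr at 30 deg C.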
Starred values were filed as active, the others as inactive. Calls come from the whole dose curve; as a rule, active = well fitted curve in the direction sought with a large enough effect; inconclusive = small, poorly fitted or top-dose-only effect, or another doubt; inactive = no such curve, though single readings can be large; an effect the other way counts as inactive or inconclusive. Potency is the fitted concentration of half-maximal effect.

For COc1cc(C(O)c2nc(-c3cncnc3)cs2)ccc1F (stereo not drawn) the results were Abeta yeast res inactive, FUS suppressor inactive, aSyn yeast inh 0% and TDP43 rescue inconclusive.
CCOC(=O)C1CCN(C(=O)Cn2nc(C)n3c(cc4sccc43)c2=O)CC1 was read as Abeta yeast res inactive, FUS suppressor inactive and TDP43 rescue 9%.
For Fc1ccc(CSc2nnc(-c3cnccn3)n2Cc2ccco2)cc1 the results were Abeta yeast res inactive, FUS suppressor inactive, aSyn yeast inh 4% and TDP43 rescue inconclusive.
Cc1ccc(C(=O)C2=C(O)C(=O)N(Cc3cccnc3)C2c2ccc(Cl)cc2)o1 (stereo not drawn) was read as Abeta yeast res inactive, FUS suppressor 28µM*, aSyn yeast inh -18% and TDP43 rescue -14%.
For Cc1nn(-c2ccccc2)c(OC(=O)c2cccs2)c1S(=O)(=O)c1ccccc1 the results were Abeta yeast res inactive, FUS suppressor inactive, aSyn yeast inh 3% and TDP43 rescue 6%.
Screening O=C1C=C(c2cc(Cl)cc(Cl)c2)C[C@@H](c2ccc(F)cc2)C1 returned Abeta yeast res inactive, FUS suppressor inactive, aSyn yeast inh 1% and TDP43 rescue inconclusive.
For O=C(Nc1ccc2nc(SCC(=O)N3CCOCC3)sc2c1)c1cccc(Cl)c1 the results were Abeta yeast res inactive, FUS suppressor inconclusive and TDP43 rescue 17%.
CCOc1ccccc1CNC(=O)CCc1c(C)nn(-c2ccc(N3CCCCC3)nn2)c1C was read as Abeta yeast res inactive, FUS suppressor inactive and TDP43 rescue 6%.
`COC(=O)N/N=C/c1ccc(-c2ccc(Cl)cc2Cl)o1` gave Abeta yeast res inactive, FUS suppressor inactive, aSyn yeast inh 6% and TDP43 rescue 1%.
For O=C(Nc1ccc(Nc2ccccc2)cc1)c1ccc(Cl)cc1 the results were Abeta yeast res inactive, FUS suppressor inactive, aSyn yeast inh 11% and TDP43 rescue 5%.
For O=c1c2ccccc2ncn1Cc1cccc2ccccc12 the results were Abeta yeast res inactive, FUS suppressor inactive, aSyn yeast inh 19% and TDP43 rescue 11µM*.
Screening O=C(/C=C/c1ccco1)NC(=S)Nc1ccccc1N1CCOCC1 returned Abeta yeast res inactive, FUS suppressor inactive, aSyn yeast inh 2% and TDP43 rescue 25µM*.
`CC1(C)C2CCC1(C)C(NC(=O)COC(=O)c1ccc(S(C)(=O)=O)c([N+](=O)[O-])c1)C2` (stereo not drawn) gave aSyn yeast inh 2%.
For Oc1ccccc1C=NNC(=S)Nc1ccc(F)cc1 the results were Abeta yeast res inactive, FUS suppressor inactive, aSyn yeast inh 22µM* and TDP43 rescue inconclusive.
CCOC(=O)Nc1cccc(Nc2ccccc2)c1 was read as Abeta yeast res inactive, FUS suppressor inactive, aSyn yeast inh -15% and TDP43 rescue 14µM*.
`COc1cccc2c1C(=O)c1c(O)c3c(c(O)c1C2=O)C[C@@](O)(C(=O)CO)C[C@@H]3O[C@H]1C[C@H](N)[C@H](O)[C@H](C)O1` gave Abeta yeast res inactive, FUS suppressor inactive, aSyn yeast inh 4.5µM* and TDP43 rescue inconclusive.
Screening CCN(CC)C(=O)OCc1c(-c2cccc(OC)c2)ncc2ccccc12 returned Abeta yeast res inactive, FUS suppressor inactive, aSyn yeast inh -14% and TDP43 rescue 11µM*.
Screening CCCn1c(=S)[nH]c2cc(Cl)ccc21 returned Abeta yeast res inconclusive, FUS suppressor inactive, aSyn yeast inh -6% and TDP43 rescue inconclusive.
For Cc1nnc2c3ccccc3nc(Nc3cccc(O)c3)n12 the results were Abeta yeast res inactive, FUS suppressor inactive and TDP43 rescue 35µM*.
CCc1ccc2oc(C(=O)Nc3cccnc3)c(C)c2c1 was read as Abeta yeast res inactive, FUS suppressor inactive, aSyn yeast inh -2% and TDP43 rescue -9%.
`O=C(COC(=O)Cc1ccc(Cl)cc1Cl)Nc1ccccc1OC(F)F` gave Abeta yeast res inactive, FUS suppressor inactive, aSyn yeast inh 9% and TDP43 rescue 20µM*.
`COc1cccc(C(NC(C)=O)c2ccc3cccnc3c2O)c1` (stereo not drawn) gave Abeta yeast res inconclusive, FUS suppressor inconclusive, aSyn yeast inh inconclusive and TDP43 rescue 4%.
